Assay [1] is described as follows: A CellTox Green Cytotoxicity Assay to monitor cytotoxicity in HEK293 cells - 40 hour (AID 1224871). Also: nearly all actives have a fitted effect of over 45% in size. Also: potency is read from the fitted curve at half-maximal effect. In short, it runs like this:
(§1)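 Each value comes from one timepoint of a single continuous run in which HEK293 cells with CellTox Green were exposed to compound for up to 40 h at 37 C, dye fluorescence rising with cell death.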

Assay [2] can be described thus: qHTS RealTime-Glo MT Cell Viability Assay in HEK293 cells - 16 hour (AID 1224872). Also: nearly all actives have a fitted effect of over 50% in size. Also: potency is read from the fitted curve at half-maximal effect. As to activity change, negative = cytotoxicity: top concentration of the series differs between compounds. In outline: (§2)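 Reads taken at 0, 8, 16, 24, 32 and 40 h from the same wells. HEK293 cells (600/well) carried RealTime-Glo reagents from seeding, with compound added after a 5 h settle at 37 C.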
Assay [3] is described as follows: qHTS RealTime-Glo MT Cell Viability Assay in HEK293 cells - 40 hour (AID 1224874). Also: nearly all actives have a fitted effect of over 50% in size. Also: potency is read from the fitted curve at half-maximal effect. As to conditions: RealTime-Glo luminescence; max response: hits give low values. In outline: (§3)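 qHTS format; HEK293 cells with NanoLuc/prosubstrate reagent, 37 C/5% CO2 for 5 h pre-dosing; compounds 23 nL in DMSO; luminescence at each time point reflects viable cells.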
Assay [4] can be described thus: A CellTox Green Cytotoxicity Assay to monitor cytotoxicity in HEK293 cells - 24 hour (AID 1224875). Also: nearly all actives have a fitted effect of over 45% in size. Also: potency is read from the fitted curve at half-maximal effect. As to activity change: series mostly up to about 77 µM. In short, it runs like this: as §1
Assay [5] in a line: qHTS RealTime-Glo MT Cell Viability Assay in HepG2 cells - 32 hour (AID 1224877). Also: nearly all actives have a fitted effect of over 55% in size. Also: potency is read from the fitted curve at half-maximal effect. In outline: (§4)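 HepG2 suspension premixed with RealTime-Glo reagents is plated at 600 cells per well and left 5 h at 37 C/5% CO2. Compounds in DMSO then go in, and bioluminescence reflecting viable cell number is recorded over 40 h.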
On the technique in general: qHTS replaces the single test concentration by a dilution series.

The nature of assay [6]: A CellTox Green Cytotoxicity Assay to monitor cytotoxicity in HepG2 cells - 24 hour (AID 1224878). Also: nearly all actives have a fitted effect of over 45% in size. Also: potency is read from the fitted curve at half-maximal effect. In outline:
(§5)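 Continuous culture of HepG2 cells with a membrane-impermeant DNA dye; rising fluorescence marks dead cells. Compound exposure lasted up to 40 h at 37 C, with reads every 8 h from 0 h.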

A short description of assay [7]: A CellTox Green Cytotoxicity Assay to monitor cytotoxicity in HepG2 cells - 40 hour (AID 1224879). Also: nearly all actives have a fitted effect of over 40% in size. Also: potency is read from the fitted curve at half-maximal effect. In outline: as §5
Assay [8] is described as follows: qHTS RealTime-Glo MT Cell Viability Assay in HEK293 cells - 0 hour (AID 1224880). Also: top concentration of the series differs between compounds; nearly all actives have a fitted effect of over 45% in size. In short, it runs like this: as §3
Assay [9] is described as follows: A CellTox Green Cytotoxicity Assay to monitor cytotoxicity in HEK293 cells - 32 hour (AID 1224881). Also: nearly all actives have a fitted effect of over 40% in size. Also: potency is read from the fitted curve at half-maximal effect. In outline:
as §1

Assay [10] in a line: A CellTox Green Cytotoxicity Assay to monitor cytotoxicity in HepG2 cells - 0 hour (AID 1224882). Also: nearly all actives have a fitted effect of over 35% in size. Also: potency is read from the fitted curve at half-maximal effect. In short, it runs like this: as §5
The nature of assay [11]: A CellTox Green Cytotoxicity Assay to monitor cytotoxicity in HepG2 cells - 32 hour (AID 1224883). Also: nearly all actives have a fitted effect of over 50% in size. Also: potency is read from the fitted curve at half-maximal effect. In outline: as §5
The nature of assay [12]: A CellTox Green Cytotoxicity Assay to monitor cytotoxicity in HEK293 cells - 8 hour (AID 1224884). Also: nearly all actives have a fitted effect of over 35% in size. In short, it runs like this: as §1
A short description of assay [13]: qHTS RealTime-Glo MT Cell Viability Assay in HepG2 cells - 16 hour (AID 1224885). Also: nearly all actives have a fitted effect of over 50% in size. Also: potency is read from the fitted curve at half-maximal effect. In short, it runs like this: as §4
A short description of assay [14]: qHTS RealTime-Glo MT Cell Viability Assay in HEK293 cells - 24 hour (AID 1224886). Also: nearly all actives have a fitted effect of over 50% in size. Also: potency is read from the fitted curve at half-maximal effect. As to activity change, negative = cytotoxicity: top concentration of the series differs between compounds. In short, it runs like this: as §2
Assay [15] in a line: qHTS RealTime-Glo MT Cell Viability Assay in HEK293 cells - 8 hour (AID 1224887). Also: nearly all actives have a fitted effect of over 50% in size. Also: potency is read from the fitted curve at half-maximal effect. As to activity change, negative = cytotoxicity: top concentration of the series differs between compounds. In outline:
as §3

Assay [16] is described as follows: A CellTox Green Cytotoxicity Assay to monitor cytotoxicity in HEK293 cells - 16 hour (AID 1224888). Also: nearly all actives have a fitted effect of over 35% in size. Also: potency is read from the fitted curve at half-maximal effect. In short, it runs like this: as §1
Assay [17] is described as follows: qHTS RealTime-Glo MT Cell Viability Assay in HepG2 cells - 0 hour (AID 1224889). Also: nearly all actives have a fitted effect of over 50% in size. In short, it runs like this: as §4
Assay [18] can be described thus: A CellTox Green Cytotoxicity Assay to monitor cytotoxicity in HepG2 cells - 8 hour (AID 1224890). Also: nearly all actives have a fitted effect of over 45% in size. Also: potency is read from the fitted curve at half-maximal effect. In outline:
as §5

A short description of assay [19]: A CellTox Green Cytotoxicity Assay to monitor cytotoxicity in HepG2 cells - 16 hour (AID 1224876). Also: nearly all actives have a fitted effect of over 45% in size. Also: potency is read from the fitted curve at half-maximal effect. In outline: as §5

Unmarked numbers belong to inactive results. Records with an inconclusive call do not appear. Activity calls are given as the source filed them. Calls follow the shape of the dose curve; as a rule, active = well fitted curve in the direction sought with a large enough effect in the repeat runs; inconclusive = weak or mixed curves; inactive = no such curve, though single readings can be large; an effect the other way counts as inactive or inconclusive.
% is scaled to controls: 0 for no effect and ±100 for the full control effect.

As for `CC(=O)SC[C@@H](Cc1ccccc1)C(=O)NCC(=O)OCc1ccccc1`, the Potency entry in [1], in assay [2], in [4], in [5], in assay [6] and in assay [7] was “inactive” in each case. The Potency result in [8], in assay [9], in [10], in assay [11], in [12] and in assay [13] was “inactive” in each case. The Potency result in assay [14], in assay [15], in assay [16], in [17] and in assay [18] was “inactive” in each case. Also, the max response in assay [3] is 0.0146%.
`N=C1C=CC(=C(c2ccc(N)cc2)c2ccc(N)cc2)C=C1`: the Potency result in assay [1], in assay [4], in [6], in assay [7], in [8] and in assay [10] was “inactive” throughout. The Potency entry in assay [11], in assay [12], in [16], in [17] and in assay [18] was “inactive” each time. Further, the Potency in assay [2] is 3.09 µM (active); in [3] it was 1.95 µM (active); in [5], 24.5 µM (active); in assay [14], 3.47 µM (active).
With `[O-][n+]1ccccc1SSc1cccc[n+]1[O-]`, the Potency in [1] is 1.31 µM (active); in assay [2] it was 1.31 µM (active); in assay [3], 1.17 µM (active); in assay [4] it was 4.65 µM (active); in assay [19], 9.28 µM (active); in [5], 0.165 µM (active). The Potency was 1.47 µM (active) in assay [6]; 0.329 µM (active) in [7]; 2.93 µM (active) in assay [9]; 11.7 µM (active) in assay [10]; 0.585 µM (active) in assay [11]; 0.233 µM (active) in [13]. The results for the Potency in assay [14], in [16] and in [18] were 1.31 µM (active), 8.27 µM (active) and 10.4 µM (active), respectively. For the same compound, the activity change, negative = cytotoxicity in assay [8] was -7.04% [at 15.8 µM]; in assay [17] it was -1.89% [at 15.8 µM].
`Oc1cccc2cc3cccc(O)c3c(O)c12`: the Potency result in [1], in assay [2], in assay [4], in assay [19], in assay [5] and in assay [6] was “inactive” throughout. The Potency entry in assay [7], in assay [8], in [9], in [10], in [11] and in assay [12] was “inactive” each time. The Potency result in assay [13], in assay [14], in assay [15], in assay [16], in assay [17] and in [18] was “inactive” throughout. Besides, in assay [3], the max response was 0.771%.
Regarding `CCN(CCC#N)c1ccc(N=Nc2c(Cl)cc([N+](=O)[O-])cc2Cl)cc1`, the Potency entry in assay [1], in assay [2], in [4], in assay [19], in assay [6] and in [7] was “inactive” in each case. Also, the Potency result in assay [8], in assay [9], in assay [10], in assay [11], in assay [14] and in [15] was “inactive” in each case. In addition, the Potency entry in [16] and in assay [18] was “inactive” each time. Also, the max response in assay [3] is -15.8%.
As to `OC1(c2ccc(Cl)c(C(F)(F)F)c2)CCN(CCCC(c2ccc(F)cc2)c2ccc(F)cc2)CC1`, the Potency in [1] is 21.3 µM (active); in assay [2], 9.52 µM (active); in [3], 9.52 µM (active); in [4] it was 23.9 µM (active); in assay [19] it was 10.7 µM (active); in assay [5], 8.49 µM (active). The Potency in [6] was 9.52 µM (active); in assay [7] it was 6.74 µM (active); in assay [9] it was 23.9 µM (active); in assay [11], 8.49 µM (active); in [13], 10.7 µM (active); in assay [14] it was 9.52 µM (active). Moreover, the figures for the Potency in assay [15], in [16] and in assay [18] were 19 µM (active), 23.9 µM (active) and 19 µM (active), respectively. For the same compound, the Potency entry in assay [8], in [10] and in assay [17] was “inactive” in each case.
For the compound `CC(C)(C)CC(C)(C)c1ccc(O)c(Cc2ccc(Cl)cc2Cl)c1`, the Potency in assay [1] is 23.9 µM (active); in assay [2], 21.3 µM (active); in [3], 23.9 µM (active); in assay [4], 26.8 µM (active); in assay [9], 23.9 µM (active); in [14] it was 23.9 µM (active). In assay [15], the Potency is 23.9 µM (active). Besides, the Potency entry in [8], in assay [10], in [12] and in assay [17] was “inactive” throughout.
Take `COc1ccc(CN2CCN(C(c3ccc(F)cc3)c3ccc(F)cc3)CC2)c(OC)c1OC`: the Potency was 4.77 µM (active) in assay [1]; 9.52 µM (active) in assay [2]; 16.9 µM (active) in [3]; 10.7 µM (active) in [7]; 10.7 µM (active) in assay [11]; 9.52 µM (active) in assay [14]. Moreover, in [15], the Potency is 19 µM (active). For the same compound, the Potency result in assay [4], in assay [19], in assay [6], in [8], in assay [10] and in assay [12] was “inactive” in each case. Besides, the Potency entry in assay [16], in assay [17] and in assay [18] was “inactive” in each case.
On to `CCCCCCCCCCCCc1ccc(O)cc1`, for which the Potency in [1] is 49 µM (active); in assay [2], 38.9 µM (active); in [3], 38.9 µM (active); in assay [4], 49 µM (active); in [19], 15.5 µM (active); in assay [5], 49 µM (active). Further, the Potency in assay [6] is 13.8 µM (active); in assay [7] it was 19.5 µM (active); in assay [11] it was 15.5 µM (active); in assay [13] it was 43.6 µM (active); in assay [14], 43.6 µM (active); in [15] it was 43.6 µM (active). The Potency is 49 µM (active) in [16] and 17.4 µM (active) in assay [18]. The Potency entry in assay [8] and in assay [17] was “inactive” throughout.
Turning to `[Cl][Au]([Cl])[Cl]`, the Potency was 21.9 µM (active) in assay [1]; 4.9 µM (active) in assay [2]; 3.09 µM (active) in assay [3]; 21.9 µM (active) in assay [4]; 21.9 µM (active) in assay [19]; 9.77 µM (active) in assay [5]. For the same compound, the Potency was 13.8 µM (active) in [6]; 7.76 µM (active) in assay [7]; 19.5 µM (active) in [9]; 11 µM (active) in assay [11]; 15.5 µM (active) in [13]; 3.89 µM (active) in assay [14]. Further, in assay [16], the Potency was 49 µM (active). For the same compound, the Potency result in assay [8], in assay [10] and in assay [17] was “inactive” throughout.
Regarding `CCCCN(CCCC)C(=O)N(CCCC)CCCC`, the Potency result in assay [1], in assay [2], in assay [4], in assay [19], in assay [5] and in [6] was “inactive” in each case. The Potency entry in assay [7], in [8], in assay [10], in assay [11], in [12] and in assay [13] was “inactive” each time. Moreover, the Potency result in assay [14], in [15], in assay [16], in [17] and in assay [18] was “inactive” each time. Further, in [3], the max response is -2.17%.
For `C[C@@H]1C[C@H]2[C@@H]3CCC4=CC(=O)C=C[C@]4(C)[C@@]3(Cl)[C@@H](O)C[C@]2(C)[C@@]1(OC(=O)c1ccco1)C(=O)CCl`, the Potency entry in assay [1], in assay [2], in [4], in assay [19], in assay [6] and in [7] was “inactive” throughout. The Potency entry in assay [8], in [9], in assay [10], in assay [11], in assay [12] and in [14] was “inactive” throughout. In addition, the Potency result in assay [15], in assay [16], in assay [17] and in [18] was “inactive” each time. Moreover, in assay [3], the max response is -19.5%.
